Consider 39 compounds from PubChem BioAssay (NCI).

The panel holds about 83,000 compounds, 20% with a hit somewhere; the sample as a whole holds those more often.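 Note: values are percent growth. 100 is the growth of untreated cells, values between 100 and 0 indicate rising inhibition; between -100 and 0 indicates cell death.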 The source made the active and inactive calls. The calls were made as follows: active = growth percent below 10; inactive = the rest.

The test system of the first test is SNB-75 CNS. In words: NCI-60 one-dose screen, 48 h (100 = growth as untreated, 0 = no growth, -100 = all killed). The following applies: 10 µM unless noted.
For the compound `N#Cc1c(N)nc(N)nc1Nc1ccc(Br)cc1`, the growth was 96.8% (inactive).
Take `CCN(CC)CC(C)(C)C(=O)/C=C/c1ccccc1`: the growth is 81.6% (inactive).
On the same count and under the same terms, for `CNc1cc2nc3cc(NC)c(C)cc3cc2cc1C` the value was 16.5% (inactive); for `O=C(COc1cccc(/C=C2/Oc3ccccc3C2=O)c1)Nc1nccs1`, 84.8% (inactive).
The same measure, in the same setting: for `O=C(Cc1ccccc1)c1ccc(Cl)cc1` the value was 95.9% (inactive); for `O=C(O)c1cccnc1Br`, 86.2% (inactive).

The next test concerns U251 CNS. The description is as above. As to conditions: 10 µM unless noted.
As for `Cc1ccc2c(c1)n([O-])c1cc(Cl)ccc1[n+]2=O`, the growth was 110% (inactive).
Consider `CN1/C(=C\C=C\C2=[N+](C)c3ccccc3C2(C)C)C(C)(C)c2ccccc21`, for which the growth was 9.16% (active).
In the case of `CC/C(=C(\c1ccccc1)c1ccc(OCCNC)cc1)c1ccccc1`, the growth was -80.3% (active).
Same read-out and setting: the figure for `CCN(CC)Cc1cc(Nc2c3ccc(Cl)cc3nc3c(C)cccc23)ccc1O` is -62.4% (active).
Still for that read-out and setting: the figure for `C=CC[N+]1(CCO)CCN=C1CCCCCCCCCCCCC` (centres undefined) is -87.8% (active); for `N#Cc1ccc(NC(=O)Nc2ccc(Cc3ccc(NC(=O)Nc4ccc(C#N)cc4)cc3)cc2)cc1` it is 34.4% (inactive); for `CC1=NNC(=O)C1C` (centres undefined) it is 105% (inactive).
Same read-out and setting: the figure for `COc1nc2c(cc1S(=O)(=O)c1ccccc1)CCc1c-2cnn1Cc1ccccc1` is 48.1% (inactive).
With `O=C(/C=C\c1ccc2ccccc2n1)c1cc(Cl)ccc1O`, the growth was 44.3% (inactive).
On the same count and under the same terms, the figure for `CCc1ccc(C(c2ccc(CC)cc2)C(Cl)(Cl)CCl)cc1` is 89% (inactive).
Same read-out and setting: the figure for `C=CCSc1nnc(-c2ccc(C(C)(C)C)cc2)n1-c1cccc(C(F)(F)F)c1` is 32.6% (inactive); for `CSc1ncnc2c1ncn2C1CCCO1` (centres undefined) it is 103% (inactive).
The same measure, in the same setting: for `OCC1C2C=CC(C2)C1CO` (centres undefined) the value was 100% (inactive); for `Cc1ccc(/C=C2\Oc3cc(OCC(=O)c4ccc(Cl)cc4)ccc3C2=O)cc1`, 97.5% (inactive); for `Cn1c2c(Cl)c(Cl)ccc2c2ccn3c(=O)c4ccccc4nc3c21`, 100% (inactive).
Regarding `CSc1[nH]c2ncnc(N)c2c1C#N`, the growth is 107% (inactive).
Same read-out and setting: for `CCN(CC)CCCC(C)NCCCNc1cccc2cccnc12` (centres undefined) the value was 91.4% (inactive); for `C=CC[N+]1(CC)CCN=C1CCCCCCCCCCCCCCCCC` (centres undefined), -100% (active); for `CCN(CC)CCCNc1cc(OC)cc2nc3cc(Cl)ccc3nc12`, 4.3% (active).
The same measure, in the same setting: for `CCCCCCCCCCNC(=O)CCl` the value was 69.8% (inactive).
The same measure, in the same setting: for `CCOC(=S)SCc1ccc(Cl)cc1` the value was 90.5% (inactive); for `O=C(O)c1ccc2c(c1Sc1ccccc1)C(=O)c1ccccc1C2=O`, 103% (inactive).
Take `CCN(CC)CC(C)Nc1ccc([N+](=O)[O-])c2sc3ccccc3c(=O)c12` (centres undefined): the growth was 28.4% (inactive).
On the same count and under the same terms, for `Cc1cc2c(cc1C)NC1=C(N2)OC(c2c3ccccc3cc3ccccc23)C1=O` (centres undefined) the value was -8.89% (active).
For `O=C(Nc1ccc(CN2CCOCC2)cc1)c1[nH]ncc1Nc1ncnc2sccc12`, the growth was 13.8% (inactive).
Turning to `CCOC(=O)C(C#N)C1CCCCC1` (centres undefined), the growth is 93.8% (inactive).
Take `Nc1cccc(NC(=O)C(=O)Nc2cccc(N)c2)c1`: the growth was 95.8% (inactive).
On to `CN(CC(=O)N(Cc1ccc(C2CCCCC2)cc1)c1ccc(C(=O)NO)cc1)S(=O)(=O)c1c(F)c(F)c(F)c(F)c1F`, for which the growth was 48.8% (inactive).
Still for that read-out and setting: the figure for `CCN(CC)c1ccc(/C=C/C2=[N+](C)c3ccccc3C2(C)C)cc1` is 13.8% (inactive); for `CN(C)c1ccc(/C=C(\C#N)c2nc3ccccc3s2)cc1` it is 106% (inactive).
Still for that read-out and setting: the figure for `CCN(CC)CC(O)CNc1c2ccc([N+](=O)[O-])cc2nc2cc(OC)c(OC)cc12` (centres undefined) is -16.2% (active).
On the same count and under the same terms, for `COc1nc2c(cc1S(=O)(=O)c1ccccc1)CCc1c-2cnn1-c1ccc(Cl)cc1` the value was 92.1% (inactive).
As to `Cc1cc(-c2nc3ccccc3s2)ccc1NC(=O)COc1ccc(Cl)cc1`, the growth was 94.1% (inactive).
In the case of `N#Cc1c(N)nc(N)nc1Nc1ccc(Br)cc1`, the growth was 96.9% (inactive).
On the same count and under the same terms, the figure for `CCN(CC)CC(C)(C)C(=O)/C=C/c1ccccc1` is 86.4% (inactive); for `CNc1cc2nc3cc(NC)c(C)cc3cc2cc1C` it is 9.07% (active).
On to `O=C(COc1cccc(/C=C2/Oc3ccccc3C2=O)c1)Nc1nccs1`, for which the growth was 89.4% (inactive).
The same measure, in the same setting: for `O=C(Cc1ccccc1)c1ccc(Cl)cc1` the value was 99.5% (inactive).
Still for that read-out and setting: the figure for `O=C(O)c1cccnc1Br` is 97.9% (inactive).

The next test concerns PC-3 prostate. Described as above. As to conditions: 10 µM unless noted.
As for `Cc1ccc2c(c1)n([O-])c1cc(Cl)ccc1[n+]2=O`, the growth is 93.6% (inactive).
For `CN1/C(=C\C=C\C2=[N+](C)c3ccccc3C2(C)C)C(C)(C)c2ccccc21`, the growth is 2.66% (active).
The same measure, in the same setting: the figure for `CC/C(=C(\c1ccccc1)c1ccc(OCCNC)cc1)c1ccccc1` is -67.6% (active); for `CCN(CC)Cc1cc(Nc2c3ccc(Cl)cc3nc3c(C)cccc23)ccc1O` it is -48.9% (active); for `C=CC[N+]1(CCO)CCN=C1CCCCCCCCCCCCC` (centres undefined) it is -29.9% (active).
On the same count and under the same terms, the figure for `N#Cc1ccc(NC(=O)Nc2ccc(Cc3ccc(NC(=O)Nc4ccc(C#N)cc4)cc3)cc2)cc1` is 23.3% (inactive); for `CC1=NNC(=O)C1C` (centres undefined) it is 108% (inactive).
On the same count and under the same terms, for `COc1nc2c(cc1S(=O)(=O)c1ccccc1)CCc1c-2cnn1Cc1ccccc1` the value was 38.3% (inactive).
`O=C(/C=C\c1ccc2ccccc2n1)c1cc(Cl)ccc1O`: the growth is 90.9% (inactive).
Consider `CCc1ccc(C(c2ccc(CC)cc2)C(Cl)(Cl)CCl)cc1`, for which the growth was 80.5% (inactive).
Same read-out and setting: the figure for `C=CCSc1nnc(-c2ccc(C(C)(C)C)cc2)n1-c1cccc(C(F)(F)F)c1` is 16.6% (inactive); for `CSc1ncnc2c1ncn2C1CCCO1` (centres undefined) it is 106% (inactive).
Still for that read-out and setting: the figure for `OCC1C2C=CC(C2)C1CO` (centres undefined) is 79.5% (inactive).
On the same count and under the same terms, for `Cc1ccc(/C=C2\Oc3cc(OCC(=O)c4ccc(Cl)cc4)ccc3C2=O)cc1` the value was 428% (inactive); for `Cn1c2c(Cl)c(Cl)ccc2c2ccn3c(=O)c4ccccc4nc3c21`, 101% (inactive); for `CSc1[nH]c2ncnc(N)c2c1C#N`, 110% (inactive).
For the compound `CCN(CC)CCCC(C)NCCCNc1cccc2cccnc12` (centres undefined), the growth was 87.3% (inactive).
In the case of `C=CC[N+]1(CC)CCN=C1CCCCCCCCCCCCCCCCC` (centres undefined), the growth is -68.6% (active).
Still for that read-out and setting: for `CCN(CC)CCCNc1cc(OC)cc2nc3cc(Cl)ccc3nc12` the value was 2.49% (active); for `CCCCCCCCCCNC(=O)CCl`, 66.1% (inactive).
The same measure, in the same setting: for `CCOC(=S)SCc1ccc(Cl)cc1` the value was 81.7% (inactive); for `O=C(O)c1ccc2c(c1Sc1ccccc1)C(=O)c1ccccc1C2=O`, 88.3% (inactive).
For `CCN(CC)CC(C)Nc1ccc([N+](=O)[O-])c2sc3ccccc3c(=O)c12` (centres undefined), the growth was 14.6% (inactive).
Same read-out and setting: the figure for `Cc1cc2c(cc1C)NC1=C(N2)OC(c2c3ccccc3cc3ccccc23)C1=O` (centres undefined) is 28.2% (inactive); for `O=C(Nc1ccc(CN2CCOCC2)cc1)c1[nH]ncc1Nc1ncnc2sccc12` it is 11% (inactive); for `CCOC(=O)C(C#N)C1CCCCC1` (centres undefined) it is 80.7% (inactive).
On the same count and under the same terms, for `Nc1cccc(NC(=O)C(=O)Nc2cccc(N)c2)c1` the value was 99.8% (inactive); for `CN(CC(=O)N(Cc1ccc(C2CCCCC2)cc1)c1ccc(C(=O)NO)cc1)S(=O)(=O)c1c(F)c(F)c(F)c(F)c1F`, 88.1% (inactive).
On the same count and under the same terms, for `CCN(CC)c1ccc(/C=C/C2=[N+](C)c3ccccc3C2(C)C)cc1` the value was 5.82% (active); for `CN(C)c1ccc(/C=C(\C#N)c2nc3ccccc3s2)cc1`, 105% (inactive); for `CCN(CC)CC(O)CNc1c2ccc([N+](=O)[O-])cc2nc2cc(OC)c(OC)cc12` (centres undefined), -53.4% (active).
In the case of `COc1nc2c(cc1S(=O)(=O)c1ccccc1)CCc1c-2cnn1-c1ccc(Cl)cc1`, the growth is 88.2% (inactive).
Consider `Cc1cc(-c2nc3ccccc3s2)ccc1NC(=O)COc1ccc(Cl)cc1`, for which the growth is 83.2% (inactive).
In the case of `N#Cc1c(N)nc(N)nc1Nc1ccc(Br)cc1`, the growth is 79.1% (inactive).
Still for that read-out and setting: for `CCN(CC)CC(C)(C)C(=O)/C=C/c1ccccc1` the value was 69% (inactive); for `CNc1cc2nc3cc(NC)c(C)cc3cc2cc1C`, 18.2% (inactive); for `O=C(COc1cccc(/C=C2/Oc3ccccc3C2=O)c1)Nc1nccs1`, 14.6% (inactive).
Still for that read-out and setting: for `O=C(Cc1ccccc1)c1ccc(Cl)cc1` the value was 116% (inactive).
Still for that read-out and setting: the figure for `O=C(O)c1cccnc1Br` is 108% (inactive).
